This is an account of results in PubChem BioAssay (NCI).

The panel holds about 83,000 compounds, 20% with a hit somewhere; the sample as a whole holds those more often.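 How to read the values: 0–100, growth inhibition (40 = 60% inhibited); 0, no net growth; -100 to 0, cell death (-40 = 40% of starting cells died; -100 = all dead).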 A number with no mark means an inactive call. Active and inactive are the calls of the source.

The experiment deals with OVCAR-5 ovarian. The experiment in a line: NCI-60 one-dose screen, 48 h (100 = growth as untreated, 0 = no growth, -100 = all killed). The conditions noted are these: 10 µM unless noted. On the procedure:
Growth inhibition of the OVCAR-5 human tumor cell line is measured as a screen for anti-cancer activity. Cells are grown in 96 well plates and exposed to the test compound for 48 hours. Compounds are tested at a single concentration, which is 10^-5 M for most compounds. The reported endpoint is percent growth (GI% or GIPRCNT), where numbers from 0 - 100% represent growth inhibition, and numbers from -100% - 0 represent cell death. For example, a value of 40 represents 60% growth inhibition. A value of 0 means no net growth occurred over the course of the experiment. A value of -40 indicates 40% of cells at the beginning of the experiment died by the end of the experiment. A value of -100 means all cells are dead at the end of the experiment.
NCI-60 Human Tumor Cell Lines Screen was performed using the standard one-dose NCI protocol, which is described in more detail at https://dtp.cancer.gov/discovery_development/nci-60/default.htm.
Compounds with GIPRCNT values below 10 were considered active. Activity score was based on GIPRCNT using the following formula: […]
Score is 0 for GIPRCNT values of 100 or above, 50 for GIPRCNT values of 0, and 100 for GIPRCNT values of -100.
For `NC1(N2SC(S)=C3CCCC=C32)CCCCC1`, the growth was 104%.
Take `C1CCN(c2nc(N3CCCCC3)nc(N3CCOCC3)n2)CC1`: the growth is 122%.
Under `O=C(N/N=C/c1ccccc1O)C(=O)Nc1ccc(F)cc1` stands 64.8%; under `COc1ccc(/C(C#N)=C/c2nc3c(N4CCOCC4)nc(Cl)nc3n2C)cc1OC`, 33.3%; under `Cc1cc2c(c(C)c1Cl)C(=O)/C(=C/c1ccco1)O2`, 114%.
Regarding `CN(C)/C=C1\SC(=Nc2ccc(Cl)cc2)NC1=O`, the growth was 96%.
Then `O=c1oc2ccc(Br)cc2c(=O)n1-c1ccc(I)cc1F`, with 22%; and `CCOC(=O)CSc1c(-c2ccccc2)c2cc(Cl)ccc2[nH]c1=O`, with 105%; and `O=S1(=O)CCN(Cc2ccccc2)CC1`, with 96.2%.
For `COc1cc(-c2c3c(c(Br)n2Cc2ccccc2)-c2nc(N)sc2CC3)cc(OC)c1OC`, the growth was 107%.
For the compound `CCOC(=O)C1(Cc2ccccc2)CCN(Cc2cccc(OC)c2O)CC1`, the growth is 42.4%.
As to `O=C(CCc1nnc2sc(-c3ccc(Cl)cc3Cl)nn12)c1nc2ncccc2[nH]1`, the growth was -49.3% (active).
In the case of `COc1cc(/C(C#N)=C/c2nc3c(N4CCOCC4)nc(Cl)nc3n2C)cc(OC)c1OC`, the growth is 34.6%.
Under `COc1ccc2sc3c(NCCCN)nc4ccccc4c3c(=O)c2c1` stands 82.8%.
In the case of `Cc1ccc(S(=O)c2ccc([N+](=O)[O-])c3nonc23)cc1` (stereo not given), the growth was 118%.
In the case of `COc1ccc(C2C3=C(COC3=O)N(CCO)c3cc4c(cc32)CCC4)cc1` (stereo not given), the growth is 96.2%.
Consider `O=C1/C=C/[C@@H](O)[C@@H]2C[C@@H](O)C[C@H]2/C=C/CCCCO1`, for which the growth is 36.6%.
Then `Oc1[nH]c2ccccc2c1N=Nc1nnc2n1N=C(c1ccccc1)CS2`, with 101%.
For the compound `COc1ccc(CCN2C(=O)CCSC2=S)cc1`, the growth was 98.1%.
Then `CCN(CC)CCCNc1ccnc2cc3ccccc3cc12`, with 84.7%.
Under `O=C(/C=C/c1ccccn1)c1ccc(OCc2nnc(-c3ccc(Cl)cc3)o2)cc1` stands 89.6%.
Then `CCCC(=O)CC(C)=O.CCCC(=O)CC(C)=O.[Cu]`, with 117%.
Take `COC(=O)c1c2c(c(C)[n+]([O-])c1C)C(=O)C(NCc1ccc(F)c(F)c1)=CC2=O`: the growth is 41.4%.
Take `COc1cc2c(cc1OC)C(=O)C(CC1CCN(C(=O)Nc3ccc(C)cc3)CC1)C2` (stereo not given): the growth was 86.9%.
Then `COc1cc(NC(=O)CCSc2nc3ccccc3c(=O)n2Cc2ccccc2)cc(OC)c1OC`, with 91%; and `O=C(NC(=S)Nc1cccc(NC(=S)NC(=O)c2ccccc2)c1)c1ccccc1`, with 116%; and `CNCCNc1nc2ccccc2c2c(=O)c3cccc(C)c3sc12`, with 55.3%.
On to `COc1ccc(C2Nc3nc(OC)n(C)c(=O)c3N=C3c4ccccc4C(=O)C32)cc1` (stereo not given), for which the growth was 103%.
Under `Cn1c(=O)n(C)c2cc(CNCCNc3ccnc4cc(Cl)ccc34)ccc21` stands 76.7%.
Take `Cn1cc(-c2ccc3ncc(-c4ccc(CC(=O)Nc5cc(C(C)(C)C)no5)cc4)nc3c2)cn1`: the growth was 74.6%.
Under `Cc1ccc(CN2CCC(C(=O)Nc3ccc(-c4cc5ccccc5[nH]4)cc3)CC2)o1` stands 98.1%; under `COC(=O)[C@H](NC(=O)C1(C)CCC[C@]2(C)[C@H]3C[C@H]4C(C(C)C)=C[C@]3(CC[C@@H]12)[C@@H]1C(=O)CCC(=O)[C@@H]14)C(C)C` (stereo not given in full), 98.7%.
As to `COc1cc(/C=C/C(=O)c2c(C)nc3ccccc3c2/C=C/c2ccccc2)cc(OC)c1OC`, the growth was 7.55% (active).
As for `CSc1nc2c(c(=O)[nH]1)N=C1c3ccccc3C(=O)C1C(c1ccccc1)N2` (stereo not given), the growth is 82.5%.
Under `COc1cc(/C=C/C(=O)c2ccc(Nc3nc(NCCO)nc(N4CCOCC4)n3)cc2)cc(OC)c1OC` stands 34%; under `Cc1ccc(Cc2cnc(NC(=O)CN3C(=O)/C(=C\c4ccccc4)SC3=S)s2)cc1`, 101%; under `Cc1ccc(Nc2nc(N)c3ccccc3n2)cc1Cl`, 75.5%.
Consider `Nc1ccccc1-c1ccc(-c2ccc(Cl)cc2)c2c1[nH]c1ccccc12`, for which the growth was 91.2%.
Turning to `COc1ccc(CSc2nnc(SCC(=O)Nc3ccc(Cl)cc3)s2)cc1`, the growth was 90.6%.
Under `COC(=O)c1c2c(c(C)[n+]([O-])c1C)C(=O)C(NCc1ccc(Br)cc1)=CC2=O` stands 69.1%.
